# Publication PMC7862700, “An all-to-all approach to the identification of sequence-specific readers for epigenetic DNA modifications on cytosine”
# Columns and labels:
# Experiment in all cases: DAPPL (digital affinity profiling via proximity ligation, sequencing); 10 mM Tris-HCl pH 7.5, 50 mM NaCl, 1 mM DTT, 4% glycerol, room temperature, 30 min; GST-TFs on glutathione beads, 16-mer random dsDNA library, 0.1% formaldehyde crosslink after washing; high values mean tight binding
# FLI1 = molecular target: T1, FLI1 (Homo sapiens, UniProt Q01543 1-452); conditions: protein: recombinant; tags: N-terminal GST; dsDNA, one strand shown
# T1 sequence: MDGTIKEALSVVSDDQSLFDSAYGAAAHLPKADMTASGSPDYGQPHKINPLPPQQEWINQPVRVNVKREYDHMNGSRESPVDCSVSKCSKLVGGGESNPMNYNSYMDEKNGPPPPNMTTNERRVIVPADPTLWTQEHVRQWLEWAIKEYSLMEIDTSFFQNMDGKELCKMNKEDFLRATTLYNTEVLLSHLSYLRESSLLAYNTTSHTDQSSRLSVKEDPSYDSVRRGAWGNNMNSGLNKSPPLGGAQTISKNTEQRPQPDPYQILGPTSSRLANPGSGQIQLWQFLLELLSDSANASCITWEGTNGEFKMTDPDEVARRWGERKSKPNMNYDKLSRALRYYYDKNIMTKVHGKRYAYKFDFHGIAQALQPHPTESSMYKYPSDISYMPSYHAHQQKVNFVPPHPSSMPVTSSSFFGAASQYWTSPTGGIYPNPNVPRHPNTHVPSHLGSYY
# Outline: (§1)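 Binding signal is defined as a hexamer's read frequency for one factor over its frequency for the tag-only sample. To obtain reads, GST-fused human transcription factors were expressed in yeast, captured on glutathione beads, barcoded with DNA and pooled with that sample. Pools met 200 nmole of a 16-mer random double-stranded DNA library in Tris/NaCl/DTT/glycerol buffer for 30 min at room temperature before washing, 0.1% formaldehyde crosslinking, proximity ligation (BsaI/T4 ligase, 1 h, 37 °C), PCR and Illumina NextSeq500 sequencing.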
# ELK1 = molecular target: T2, ELK1 (Homo sapiens, UniProt P19419 1-428); conditions: protein: recombinant; tags: N-terminal GST; dsDNA, one strand shown
# T2 sequence: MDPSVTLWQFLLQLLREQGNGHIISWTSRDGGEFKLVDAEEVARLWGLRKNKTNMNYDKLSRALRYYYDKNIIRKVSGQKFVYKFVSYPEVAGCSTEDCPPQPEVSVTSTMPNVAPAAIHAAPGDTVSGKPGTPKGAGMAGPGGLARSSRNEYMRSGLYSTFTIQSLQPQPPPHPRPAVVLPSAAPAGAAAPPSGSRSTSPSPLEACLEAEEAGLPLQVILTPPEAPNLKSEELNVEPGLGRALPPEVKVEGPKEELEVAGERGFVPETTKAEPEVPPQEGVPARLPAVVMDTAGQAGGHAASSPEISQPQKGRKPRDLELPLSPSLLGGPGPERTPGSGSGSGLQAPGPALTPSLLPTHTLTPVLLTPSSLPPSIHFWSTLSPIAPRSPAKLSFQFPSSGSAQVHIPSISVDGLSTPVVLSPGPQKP
# Outline: as §1
# GABPA = molecular target: T3, GABPA (Homo sapiens, UniProt Q06546 1-454); conditions: protein: recombinant; tags: N-terminal GST; dsDNA, one strand shown
# T3 sequence: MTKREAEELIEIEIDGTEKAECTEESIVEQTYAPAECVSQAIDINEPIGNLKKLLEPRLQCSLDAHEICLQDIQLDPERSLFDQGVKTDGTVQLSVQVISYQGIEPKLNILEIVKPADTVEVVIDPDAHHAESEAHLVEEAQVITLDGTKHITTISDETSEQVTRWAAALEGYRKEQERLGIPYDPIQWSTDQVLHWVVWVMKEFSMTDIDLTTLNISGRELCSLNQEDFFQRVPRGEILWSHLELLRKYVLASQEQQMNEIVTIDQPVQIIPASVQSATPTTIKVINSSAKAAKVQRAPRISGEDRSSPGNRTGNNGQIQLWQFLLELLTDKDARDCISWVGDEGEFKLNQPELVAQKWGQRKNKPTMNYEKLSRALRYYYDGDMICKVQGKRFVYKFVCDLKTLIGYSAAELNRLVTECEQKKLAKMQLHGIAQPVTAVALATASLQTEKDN
# Outline: as §1
# ERG = molecular target: T4, ERG (Homo sapiens, UniProt P11308 1-479); conditions: protein: recombinant; tags: N-terminal GST; dsDNA, one strand shown
# T4 sequence: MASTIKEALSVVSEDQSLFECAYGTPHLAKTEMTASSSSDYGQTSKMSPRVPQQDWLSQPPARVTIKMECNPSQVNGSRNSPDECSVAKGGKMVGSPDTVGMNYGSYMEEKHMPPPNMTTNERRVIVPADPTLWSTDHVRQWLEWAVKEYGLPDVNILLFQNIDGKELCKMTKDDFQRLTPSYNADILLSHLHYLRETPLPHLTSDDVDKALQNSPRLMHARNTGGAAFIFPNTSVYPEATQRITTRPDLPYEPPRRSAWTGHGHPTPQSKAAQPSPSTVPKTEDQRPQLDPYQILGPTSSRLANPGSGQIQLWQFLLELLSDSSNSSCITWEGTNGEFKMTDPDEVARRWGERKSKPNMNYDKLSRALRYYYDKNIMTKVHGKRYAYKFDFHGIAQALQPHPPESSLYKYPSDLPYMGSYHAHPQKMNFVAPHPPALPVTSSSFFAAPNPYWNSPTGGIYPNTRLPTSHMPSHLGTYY
# Outline: as §1
# ELF1 = ELF1 (Homo sapiens, UniProt P32519 1-619); conditions: protein: recombinant; tags: N-terminal GST; dsDNA, one strand shown
# Chain of ELF1 (P32519 whole entry): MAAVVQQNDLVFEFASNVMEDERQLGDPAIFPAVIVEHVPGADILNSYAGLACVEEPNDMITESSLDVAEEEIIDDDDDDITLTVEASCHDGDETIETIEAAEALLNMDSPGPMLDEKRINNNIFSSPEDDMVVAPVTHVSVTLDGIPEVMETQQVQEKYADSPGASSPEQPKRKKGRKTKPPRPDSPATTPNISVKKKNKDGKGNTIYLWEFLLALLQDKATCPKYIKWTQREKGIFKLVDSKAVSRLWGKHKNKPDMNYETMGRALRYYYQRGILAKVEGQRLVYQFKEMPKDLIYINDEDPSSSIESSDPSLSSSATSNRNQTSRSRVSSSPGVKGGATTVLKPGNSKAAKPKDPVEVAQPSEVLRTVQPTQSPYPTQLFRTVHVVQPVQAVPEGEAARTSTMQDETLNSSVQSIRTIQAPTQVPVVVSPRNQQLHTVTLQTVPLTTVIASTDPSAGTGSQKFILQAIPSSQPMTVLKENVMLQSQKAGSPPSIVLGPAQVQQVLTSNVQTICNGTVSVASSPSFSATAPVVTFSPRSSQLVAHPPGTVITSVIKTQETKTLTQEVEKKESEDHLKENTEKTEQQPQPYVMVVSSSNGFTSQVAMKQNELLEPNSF
# Outline: as §1
# EHF = molecular target: T5, EHF (Homo sapiens, UniProt Q9NZC4 1-300); conditions: protein: recombinant; tags: N-terminal GST; dsDNA, one strand shown
# T5 sequence: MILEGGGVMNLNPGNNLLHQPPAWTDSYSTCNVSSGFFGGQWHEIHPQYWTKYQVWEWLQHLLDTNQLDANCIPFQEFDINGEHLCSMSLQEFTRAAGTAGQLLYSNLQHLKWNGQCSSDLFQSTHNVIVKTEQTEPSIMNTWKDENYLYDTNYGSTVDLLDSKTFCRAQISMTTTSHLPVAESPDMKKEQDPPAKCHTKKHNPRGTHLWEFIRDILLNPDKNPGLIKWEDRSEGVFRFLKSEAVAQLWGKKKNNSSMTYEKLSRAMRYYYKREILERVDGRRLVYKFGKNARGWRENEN
# Outline: as §1
# SPI1 = SPI1 (Homo sapiens, UniProt P17947 1-270); conditions: protein: recombinant; tags: N-terminal GST; dsDNA, one strand shown
# Outline: as §1
# SPIB = SPIB (Homo sapiens, UniProt Q01892 1-262); conditions: protein: recombinant; tags: N-terminal GST; dsDNA, one strand shown
# Chain of SPIB (Q01892 whole entry): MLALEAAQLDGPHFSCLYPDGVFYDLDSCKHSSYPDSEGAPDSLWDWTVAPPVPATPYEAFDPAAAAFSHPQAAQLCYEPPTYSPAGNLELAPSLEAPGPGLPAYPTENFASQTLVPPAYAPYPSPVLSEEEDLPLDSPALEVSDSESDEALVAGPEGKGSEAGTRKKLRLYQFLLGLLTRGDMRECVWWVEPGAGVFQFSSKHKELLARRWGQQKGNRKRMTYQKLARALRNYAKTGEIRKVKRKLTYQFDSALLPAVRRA
# Outline: as §1
# ELK3 = molecular target: T6, ELK3 (Homo sapiens, UniProt P41970 1-407); conditions: protein: recombinant; tags: N-terminal GST; dsDNA, one strand shown
# T6 sequence: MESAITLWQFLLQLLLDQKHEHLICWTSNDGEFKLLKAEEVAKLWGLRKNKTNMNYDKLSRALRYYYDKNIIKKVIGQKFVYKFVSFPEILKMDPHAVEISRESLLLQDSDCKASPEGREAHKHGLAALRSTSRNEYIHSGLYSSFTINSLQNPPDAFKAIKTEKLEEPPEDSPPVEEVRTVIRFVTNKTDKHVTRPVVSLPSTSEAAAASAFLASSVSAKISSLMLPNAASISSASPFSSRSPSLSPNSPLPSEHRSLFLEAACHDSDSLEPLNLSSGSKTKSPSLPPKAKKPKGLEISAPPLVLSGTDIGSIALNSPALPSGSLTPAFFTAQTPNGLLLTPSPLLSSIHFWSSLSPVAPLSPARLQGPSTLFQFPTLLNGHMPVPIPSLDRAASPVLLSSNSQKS
# Outline: as §1
# FEV = molecular target: T7, FEV (Homo sapiens, UniProt Q99581 1-238); conditions: protein: recombinant; tags: N-terminal GST; dsDNA, one strand shown
# T7 sequence: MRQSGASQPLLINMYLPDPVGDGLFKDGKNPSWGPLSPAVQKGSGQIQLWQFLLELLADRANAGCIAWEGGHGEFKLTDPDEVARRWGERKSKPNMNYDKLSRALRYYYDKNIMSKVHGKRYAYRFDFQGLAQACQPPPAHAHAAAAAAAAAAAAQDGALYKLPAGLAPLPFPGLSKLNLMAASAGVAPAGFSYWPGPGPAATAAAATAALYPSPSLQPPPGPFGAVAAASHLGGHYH
# Outline: as §1
# ETV5 = ETV5 (Homo sapiens, UniProt P41161 1-510); conditions: protein: recombinant; tags: N-terminal GST; dsDNA, one strand shown
# Chain of ETV5 (P41161 whole entry): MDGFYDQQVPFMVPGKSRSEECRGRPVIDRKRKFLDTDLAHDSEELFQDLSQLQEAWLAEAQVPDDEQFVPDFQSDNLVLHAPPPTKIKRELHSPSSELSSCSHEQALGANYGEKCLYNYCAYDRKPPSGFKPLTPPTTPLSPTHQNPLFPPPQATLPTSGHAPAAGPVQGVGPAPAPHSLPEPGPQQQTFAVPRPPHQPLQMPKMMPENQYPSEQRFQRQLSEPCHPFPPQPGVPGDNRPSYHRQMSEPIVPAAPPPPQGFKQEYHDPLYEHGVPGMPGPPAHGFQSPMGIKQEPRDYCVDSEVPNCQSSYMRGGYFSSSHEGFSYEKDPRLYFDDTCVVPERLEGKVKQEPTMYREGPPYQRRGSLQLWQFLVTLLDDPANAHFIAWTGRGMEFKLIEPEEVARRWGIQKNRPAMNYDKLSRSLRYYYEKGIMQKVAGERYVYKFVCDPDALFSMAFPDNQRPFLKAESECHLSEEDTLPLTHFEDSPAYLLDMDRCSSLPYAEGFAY
# Outline: as §1
# HSF1 = HSF1 (Homo sapiens, UniProt Q00613 1-529); conditions: protein: recombinant; tags: N-terminal GST; chain copies: 3; dsDNA, one strand shown
# Chain of HSF1 (Q00613 whole entry): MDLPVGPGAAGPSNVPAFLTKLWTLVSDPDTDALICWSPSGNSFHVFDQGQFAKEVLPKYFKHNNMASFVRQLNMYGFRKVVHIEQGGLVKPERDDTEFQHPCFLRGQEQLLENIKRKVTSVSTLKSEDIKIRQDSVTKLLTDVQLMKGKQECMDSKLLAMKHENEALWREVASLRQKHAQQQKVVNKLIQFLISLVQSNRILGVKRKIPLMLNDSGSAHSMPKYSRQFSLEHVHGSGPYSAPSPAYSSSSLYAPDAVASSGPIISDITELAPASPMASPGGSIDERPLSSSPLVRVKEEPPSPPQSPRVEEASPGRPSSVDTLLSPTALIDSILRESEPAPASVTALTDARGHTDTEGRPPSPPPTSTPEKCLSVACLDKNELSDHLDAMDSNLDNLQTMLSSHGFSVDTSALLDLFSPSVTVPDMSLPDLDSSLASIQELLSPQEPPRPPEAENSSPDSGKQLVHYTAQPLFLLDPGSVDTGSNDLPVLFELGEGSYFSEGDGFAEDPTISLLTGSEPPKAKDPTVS
# Outline: as §1
# SPIC = molecular target: T8, SPIC (Homo sapiens, UniProt Q8N5J4 1-248); conditions: protein: recombinant; tags: N-terminal GST; dsDNA, one strand shown
# T8 sequence: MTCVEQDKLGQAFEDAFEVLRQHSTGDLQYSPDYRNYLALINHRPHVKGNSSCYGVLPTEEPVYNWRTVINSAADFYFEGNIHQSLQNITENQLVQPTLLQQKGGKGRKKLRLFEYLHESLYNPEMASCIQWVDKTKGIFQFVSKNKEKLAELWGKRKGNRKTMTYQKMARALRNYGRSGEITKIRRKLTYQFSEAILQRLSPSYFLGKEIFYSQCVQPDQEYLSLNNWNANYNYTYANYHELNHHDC
# Outline: as §1
# ELF4 = ELF4 (Homo sapiens, UniProt Q99607 1-663); conditions: protein: recombinant; tags: N-terminal GST; dsDNA, one strand shown
# Chain of ELF4 (Q99607 whole entry): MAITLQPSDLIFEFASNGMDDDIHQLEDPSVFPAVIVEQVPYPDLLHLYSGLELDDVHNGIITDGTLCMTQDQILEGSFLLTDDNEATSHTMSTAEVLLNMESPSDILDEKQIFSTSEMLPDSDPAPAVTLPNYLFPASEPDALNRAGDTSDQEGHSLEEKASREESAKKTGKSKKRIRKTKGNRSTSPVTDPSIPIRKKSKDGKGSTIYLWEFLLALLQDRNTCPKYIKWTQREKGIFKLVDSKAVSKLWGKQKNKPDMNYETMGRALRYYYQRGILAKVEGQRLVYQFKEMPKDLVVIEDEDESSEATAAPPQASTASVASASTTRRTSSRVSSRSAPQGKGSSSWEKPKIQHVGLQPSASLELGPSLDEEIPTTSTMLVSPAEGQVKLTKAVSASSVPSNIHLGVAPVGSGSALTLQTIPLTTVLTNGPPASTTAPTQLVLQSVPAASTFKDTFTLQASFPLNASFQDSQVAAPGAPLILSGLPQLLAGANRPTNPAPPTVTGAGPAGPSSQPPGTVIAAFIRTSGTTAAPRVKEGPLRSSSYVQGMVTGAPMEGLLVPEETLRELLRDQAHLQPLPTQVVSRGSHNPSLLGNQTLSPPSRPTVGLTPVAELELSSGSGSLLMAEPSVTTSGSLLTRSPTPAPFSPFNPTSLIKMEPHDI
# Outline: as §1
# ELK4 = molecular target: T9, ELK4 (Homo sapiens, UniProt P28324-2 1-405); conditions: protein: recombinant; tags: N-terminal GST; dsDNA, one strand shown
# T9 sequence: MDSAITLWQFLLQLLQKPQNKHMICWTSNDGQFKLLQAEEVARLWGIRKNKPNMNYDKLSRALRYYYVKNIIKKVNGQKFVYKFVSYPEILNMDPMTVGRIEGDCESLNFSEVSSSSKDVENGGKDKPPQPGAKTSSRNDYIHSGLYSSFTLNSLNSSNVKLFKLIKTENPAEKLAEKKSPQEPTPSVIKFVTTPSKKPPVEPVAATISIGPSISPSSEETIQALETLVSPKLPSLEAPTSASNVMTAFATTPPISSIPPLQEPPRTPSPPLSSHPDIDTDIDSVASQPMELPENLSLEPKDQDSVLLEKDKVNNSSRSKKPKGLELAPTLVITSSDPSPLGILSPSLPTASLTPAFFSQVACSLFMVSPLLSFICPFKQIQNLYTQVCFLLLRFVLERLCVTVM
# Outline: as §1
# ETV2 = molecular target: T10, ETV2 (Homo sapiens, UniProt O00321 1-342); conditions: protein: recombinant; tags: N-terminal GST; dsDNA, one strand shown
# T10 sequence: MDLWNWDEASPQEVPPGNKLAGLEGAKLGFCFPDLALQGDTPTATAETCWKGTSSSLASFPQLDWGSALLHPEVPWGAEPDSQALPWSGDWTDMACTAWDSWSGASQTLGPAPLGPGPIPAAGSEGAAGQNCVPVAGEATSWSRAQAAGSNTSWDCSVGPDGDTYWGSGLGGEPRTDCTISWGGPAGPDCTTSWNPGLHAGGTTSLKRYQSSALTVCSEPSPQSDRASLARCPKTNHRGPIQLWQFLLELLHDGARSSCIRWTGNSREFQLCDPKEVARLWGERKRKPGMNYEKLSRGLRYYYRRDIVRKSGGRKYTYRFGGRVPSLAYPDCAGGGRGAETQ
# Outline: as §1
# ELF3 = molecular target: T11, ELF3 (Homo sapiens, UniProt P78545 1-371); conditions: protein: recombinant; tags: N-terminal GST; dsDNA, one strand shown
# T11 sequence: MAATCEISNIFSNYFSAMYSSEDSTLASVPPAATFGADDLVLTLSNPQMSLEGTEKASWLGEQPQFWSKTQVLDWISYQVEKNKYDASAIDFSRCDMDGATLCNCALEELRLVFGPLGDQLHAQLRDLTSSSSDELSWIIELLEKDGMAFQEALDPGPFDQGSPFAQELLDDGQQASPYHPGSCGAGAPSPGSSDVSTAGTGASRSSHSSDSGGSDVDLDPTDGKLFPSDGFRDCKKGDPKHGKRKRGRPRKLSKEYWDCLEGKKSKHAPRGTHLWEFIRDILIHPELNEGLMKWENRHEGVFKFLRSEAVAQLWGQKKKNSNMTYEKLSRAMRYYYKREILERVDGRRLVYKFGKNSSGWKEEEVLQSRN
# Outline: as §1
# CRX = CRX (Homo sapiens, UniProt O43186 1-299); conditions: protein: recombinant; tags: N-terminal GST; dsDNA, one strand shown
# Chain of CRX (O43186 whole entry): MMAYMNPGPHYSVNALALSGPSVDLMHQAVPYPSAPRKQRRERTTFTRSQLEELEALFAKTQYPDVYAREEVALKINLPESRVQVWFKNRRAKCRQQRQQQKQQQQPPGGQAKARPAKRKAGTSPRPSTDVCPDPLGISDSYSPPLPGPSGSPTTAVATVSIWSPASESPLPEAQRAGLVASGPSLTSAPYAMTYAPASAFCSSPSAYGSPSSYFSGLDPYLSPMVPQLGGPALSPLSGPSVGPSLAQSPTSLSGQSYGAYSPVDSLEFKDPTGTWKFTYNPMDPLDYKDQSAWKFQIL
# Outline: as §1
# ETV1 = ETV1 (Homo sapiens, UniProt P50549 1-477); conditions: protein: recombinant; tags: N-terminal GST; dsDNA, one strand shown
# Chain of ETV1 (P50549 whole entry): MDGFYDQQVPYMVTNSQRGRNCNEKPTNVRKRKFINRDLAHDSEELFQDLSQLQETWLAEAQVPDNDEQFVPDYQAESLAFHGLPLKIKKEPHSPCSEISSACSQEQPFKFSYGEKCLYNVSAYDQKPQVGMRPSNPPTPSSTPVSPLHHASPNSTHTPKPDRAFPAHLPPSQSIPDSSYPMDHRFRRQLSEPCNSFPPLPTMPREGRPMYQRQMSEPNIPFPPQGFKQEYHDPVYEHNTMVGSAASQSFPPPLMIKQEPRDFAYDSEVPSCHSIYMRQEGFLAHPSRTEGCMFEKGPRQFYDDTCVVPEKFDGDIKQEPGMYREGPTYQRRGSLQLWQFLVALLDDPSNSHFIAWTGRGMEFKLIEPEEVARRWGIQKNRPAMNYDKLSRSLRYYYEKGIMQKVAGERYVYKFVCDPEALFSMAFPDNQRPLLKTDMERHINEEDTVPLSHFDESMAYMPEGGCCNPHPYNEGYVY
# Outline: as §1
sequence,measurement,setting,value
AAAGTA,binding signal,FLI1,"1.14 fold enrichment (6-mer frequency, TF over GST control)"
same,binding signal,ELK1,"1.1 fold enrichment (6-mer frequency, TF over GST control)"
same,binding signal,GABPA,"1.17 fold enrichment (6-mer frequency, TF over GST control)"
same,binding signal,ERG,"1.13 fold enrichment (6-mer frequency, TF over GST control)"
same,binding signal,ELF1,"1.13 fold enrichment (6-mer frequency, TF over GST control)"
same,binding signal,EHF,"1.15 fold enrichment (6-mer frequency, TF over GST control)"
same,binding signal,SPI1,"1.1 fold enrichment (6-mer frequency, TF over GST control)"
same,binding signal,SPIB,"1.18 fold enrichment (6-mer frequency, TF over GST control)"
same,binding signal,ELK3,"1.24 fold enrichment (6-mer frequency, TF over GST control)"
same,binding signal,FEV,"1.11 fold enrichment (6-mer frequency, TF over GST control)"
same,binding signal,ETV5,"1.09 fold enrichment (6-mer frequency, TF over GST control)"
same,binding signal,HSF1,"1.29 fold enrichment (6-mer frequency, TF over GST control)"
same,binding signal,SPIC,"1.04 fold enrichment (6-mer frequency, TF over GST control)"
same,binding signal,ELF4,"1.17 fold enrichment (6-mer frequency, TF over GST control)"
same,binding signal,ELK4,"1.13 fold enrichment (6-mer frequency, TF over GST control)"
same,binding signal,ETV2,"1.11 fold enrichment (6-mer frequency, TF over GST control)"
same,binding signal,ELF3,"1.11 fold enrichment (6-mer frequency, TF over GST control)"
same,binding signal,CRX,"1.35 fold enrichment (6-mer frequency, TF over GST control)"
same,binding signal,ETV1,"1.18 fold enrichment (6-mer frequency, TF over GST control)"
